Tau fluor cs: Counterscreen qHTS for Inhibitors of Tau Fibril Formation, Fluorescence Polarization | Potency, µM (top dose mostly 57.7 µM) | tau K18 P301L Alexa594 fluorescence, heparin fibrillization | AID 1463, 2008 | 280,000 tested, 0.93% active; further: nearly all actives have a fitted effect of over 55% in size
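Human tau K18 P301L (15 uM unlabeled, 0.24 uM Alexa 594-labeled) in 100 mM sodium acetate pH 7 with 20 uM heparin, 6 hr at 37 C. ThT 30 uM added, 1 hr ambient; Alexa 594 FP and total fluorescence read at 555/632 nm.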
TR SRC2 fluor cs: Total Fluorescence Counterscreen for Inhibitors of the Interaction of Thyroid Hormone Receptor and Steroid Receptor Coregulator 2; TRb/SRC2 Texas Red total fluorescence interference; Potency, µM (series often up to 106 µM); 280,000 tested, 0.29% active; active means well fitted curve in either direction with a large enough effect; inconclusive means small, poorly fitted or top-dose-only effect
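Human TRβ ligand-binding domain (0.6 uM) and Texas Red SRC2 peptide (20 nM) in Tris buffer with 1 uM T3 and 5% DMSO were incubated with pinned compound for 5 hr at ambient temperature. Total fluorescence was computed as S + 2P (555/632 nm).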
TRb SRC2 PPI: qHTS for Inhibitors of the Interaction of Thyroid Hormone Receptor and Steroid Receptor Coregulator 2; Thyroid hormone receptor beta (Homo sapiens), P10828; TRbeta-SRC2 peptide binding, fluorescence polarization; receptor liganded with 1 µM T3; 280,000 tested, 0.065% active; Potency, µM (doses to about 106 µM), actives largely listed as inhibitors; further: nearly all actives have a fitted effect of over 50% in size
Target sequence (P10828 whole entry, looked up): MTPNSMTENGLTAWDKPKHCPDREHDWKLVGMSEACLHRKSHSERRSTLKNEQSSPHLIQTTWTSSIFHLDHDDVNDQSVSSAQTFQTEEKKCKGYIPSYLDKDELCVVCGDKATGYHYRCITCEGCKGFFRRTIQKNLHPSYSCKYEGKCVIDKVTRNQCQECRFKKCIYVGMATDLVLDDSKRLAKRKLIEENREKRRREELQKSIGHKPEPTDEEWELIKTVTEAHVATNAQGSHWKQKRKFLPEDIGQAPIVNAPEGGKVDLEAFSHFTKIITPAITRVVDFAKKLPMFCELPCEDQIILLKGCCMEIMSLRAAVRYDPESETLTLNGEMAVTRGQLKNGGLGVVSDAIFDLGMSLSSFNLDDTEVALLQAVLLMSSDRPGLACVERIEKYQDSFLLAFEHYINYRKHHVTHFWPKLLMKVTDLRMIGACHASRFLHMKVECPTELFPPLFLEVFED
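Human TRb ligand-binding domain (0.6 uM) is mixed with 20 nM Texas Red SRC2 peptide and 1 uM T3; after compound addition and 5 hr at ambient temperature, polarization is measured and normalized to unbound and bound controls.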
Tau ThT inhib: qHTS for Inhibitors of Tau Fibril Formation, Thioflavin T Binding. Microtubule-associated protein tau (Homo sapiens), P10636. recombinant tau K18 P301L (four-repeat tau fragment), heparin-induced fibrillization, ThT fluorescence. Potency, µM (titrated, usually from 57.4 µM), usual class: inhibitors. 270,000 tested, 2.1% active; further: nearly all actives have a fitted effect of over 55% in size
Target sequence (P10636 561-689 P618L limits assumed): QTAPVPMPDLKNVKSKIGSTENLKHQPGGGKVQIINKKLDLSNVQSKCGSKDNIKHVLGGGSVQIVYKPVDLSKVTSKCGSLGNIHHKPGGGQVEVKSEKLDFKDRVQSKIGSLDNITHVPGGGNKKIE
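Recombinant human tau K18 fragment […] carrying P301L, 15 uM unlabeled plus 0.24 uM Alexa 594-labeled, was fibrillized with 20 uM heparin in 100 mM sodium acetate pH 7 for 6 hr at 37 C; 30 uM ThT fluorescence read after 1 hr.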
Tau fibril FP: qHTS for Inhibitors of Tau Fibril Formation, Fluorescence Polarization. K18 P301L tau heparin fibrillization, Alexa594 FP, 6 h. Potency, µM (top dose mostly 57.7 µM), actives largely listed as inhibitors. 280,000 tested, 0.39% active; further: nearly all actives have a fitted effect of over 55% in size
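Read-out: fluorescence polarization of Alexa 594-labeled tau (0.24 uM), 555 nm excitation, 632 nm emission. Mixtures held 15 uM unlabeled K18 P301L, compound and 20 uM heparin, pH 7 acetate buffer, incubated 6 hr at 37 C.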
Numbers stand for hits; – = inactive; ? = inconclusive; · = no result given; [ ] = remark or other dose. In the library only some 3.1% were active in any assay of this set; here they are far more common. Unless noted, the call rests on the fitted dose curve; in most records, active means well fitted curve in the direction sought with a large enough effect; inconclusive means small, poorly fitted or top-dose-only effect, or another doubt; inactive means no such curve, though single readings can be large; an effect the other way counts as inactive or inconclusive.

SMILES	Tau fluor cs	TR SRC2 fluor cs	TRb SRC2 PPI	Tau ThT inhib	Tau fibril FP
O=C(Nc1nc2ccc(F)cc2s1)c1nc(S(=O)(=O)Cc2ccccc2F)ncc1Cl	–	–	–	10µM	–
Cc1nc2ccccc2nc1N/N=C/c1ccc(O)cc1	?	–	–	14µM	–
Cc1ccc(Nc2c([N+](=O)[O-])ccc3c2=NC2(CCCCC2)N=3)cc1	?	–	–	16µM	–
COc1ccc2ccccc2c1/C=N/NC(=O)c1sc(N)c(C#N)c1C	?	–	–	?	–
Clc1ccc2[nH]c3c(c2c1)CCc1cn[nH]c1-3	8.9µM[quencher]	–	–	?	–
COc1ccc(C(=O)/C=C/c2cn(CN3CCN(C)CC3)c3ccccc23)cc1	18µM[quencher]	–	–	13µM	–
CCOC(=O)C1=C(C)OC(N)=C(C#N)C1c1cc(OC)c2c(c1)OCO2 (stereo unspecified)	–	–	–	–	–
NC(=S)n1[nH]c(-c2ccc([N+](=O)[O-])cc2)c(N=Nc2cccc([N+](=O)[O-])c2)c1=O	?	–	–	11µM	–
O=C(/C=C/c1ccncc1)c1cc(Cl)ccc1O	?	–	–	28µM	–
CCCN(CCC)C(=O)CSc1nnc2cc(C)c3cc(C)cc(C)c3n12	–	–	–	–	–
O=C1CSc2ccc(C(=O)Nc3cccc(S(=O)(=O)Nc4ccc(Br)cc4)c3)cc2N1	10µM[quencher]	–	–	–	18µM
Cc1ccc(C)c(CNC(=O)c2ccc3c(c2)nc2n3CCCCC2)c1	–	–	–	–	–
CC(C)=CCc1c2c(c3occ(-c4ccc(O)c(O)c4)c(=O)c3c1O)C=CC(C)(C)O2	3.5µM[quencher]	–	–	?	25µM
O=C(CNc1ccc2ccccc2c1)N/N=C/c1cc2ccccc2nc1Cl	13µM[quencher]	–	–	?	–
Cc1cc(C)n(CCc2nc(-c3ccco3)cs2)n1	–	–	–	35µM	?
O=C1N=C(N2CCN(c3ccccc3)CC2)S/C1=C/c1ccco1	–	–	–	?	–
Cc1ccc(CNC(=O)CCCn2c(=O)c3ccccc3n(Cc3ccccc3C)c2=O)cc1	–	–	–	–	–
CCOC(=O)C1CCN(C(=O)CSc2n[nH]c(-c3ccccc3Cl)n2)CC1	–	–	–	–	–
Cc1ccc(OCC(=O)Nc2nnc(S(=O)(=O)N3CCc4ccccc43)s2)cc1	–	–	–	?	–
COc1ccc(C2=NNC(=Nc3cc(S(=O)(=O)N(C)C)ccc3C)SC2)c(OC)c1	–	–	–	?	–
Cc1cc(N/N=C/c2ccc(N(C)C)cc2)nc(NCc2ccccc2)n1	7.9µM[quencher]	–	–	4µM	–
Cc1nc(-c2ccc(NC(=O)c3ccccc3)cc2)cs1	–	–	–	–	–[2.34 µM]
O=C(O)c1ccccc1Nc1ccc([N+](=O)[O-])cc1	–	–	–	10µM	–
Cc1ccc(S(=O)(=O)/N=C2/C=C(Sc3ncn[nH]3)C(=O)c3ccccc32)c(C)c1	?	–	28µM	10µM	28µM
CC1CCN(S(=O)(=O)c2ccc3nc(Nc4cccc(F)c4)ccc3c2)CC1	?	–	–	–	13µM
SMILES	Tau fluor cs	TR SRC2 fluor cs	TRb SRC2 PPI	Tau ThT inhib	Tau fibril FP
O=C(O)CSc1c2c(nc3cc(C(=O)NCCN4CCOCC4)ccc13)CCC2	–	50µM[fluorescent]	–	–	–
Cc1ccc(CS(=O)(=O)c2cn(CC(=O)N(C)c3ccccc3)c3ccccc23)cc1	–	?	–	–	–
COc1cccc(NS(=O)(=O)c2ccc3[nH]c4c(c3c2)CCCCCC4)c1	7.1µM[quencher]	–	–	–	–
Nc1cc2nsnc2cc1Br	?	–	?	8.9µM	?
O=C(N/N=C/c1ccc2c(c1)OCO2)c1ccc(Br)o1	–	–	–	–	–
CN(C(=O)c1ccoc1)c1ccccc1I	·	–	–	·	·
O=C(O)c1cccc(NC(=O)c2cccc(S(=O)(=O)Nc3cccc(C(=O)O)c3)c2)c1	–	–	–	–	–
CCOc1ccc(-n2nc3ccc(NC(=O)c4cccc(F)c4)cc3n2)cc1	–	–	–	?	?
CCc1ccc2ncc3c(-c4ccccc4)nn(-c4ccccc4)c3c2c1	–	–	–	?	–
CC(C)C(=O)NC(c1ccccc1)c1cc([N+](=O)[O-])c2cccnc2c1O (stereo unspecified)	–	–	–	?	–
O=C1NC(=Nc2ccc(O)cc2)S/C1=C\C=C\c1ccco1	?	–	–	1.6µM	?
CC1=NN(c2ccccc2)C(=O)/C1=C\C=C1/N(C)c2ccccc2C1(C)C	?	–	–	2.24µM	?
CCCCCCC#CC1C=CC(Oc2ccc(C=O)cc2)C(CO)O1 (stereo unspecified)	–[11.6 µM]	–[11.2 µM]	–[11.2 µM]	–[11.5 µM]	–[11.6 µM]
CCCCNC(=O)c1cccc(NC(=O)c2nsc3ccccc23)c1	–	–	–	–	–
O=C(O)C1Sc2[nH]c(=O)sc2C2c3cc(Br)ccc3OC(=O)C12 (stereo unspecified)	–	–	–	·	–
Cc1oc2ncn(CC(C)C)c(=O)c2c1C(=O)NCCc1ccccc1	–	–	–	–	–
Cc1ccc(C(=O)/C=C/c2cn(CC(O)CN3CCOCC3)c3ccccc23)cc1 (stereo unspecified)	–	–	–	?	–
O=C1NC(=O)c2c1c(-c1ccccc1)cc1[nH]c3ccc(O)cc3c21	·	–	–	·	·
O=C(Nc1ccc([N+](=O)[O-])cc1)Nc1ccc2[nH]c(=O)[nH]c2c1	8.9µM[quencher]	–	–	8.9µM	–
CC(C)=NOC[C@@H](O)[C@@H]1O[C@@H]2OC(C)(C)O[C@@H]2[C@H]1O	–[11.6 µM]	–[11.2 µM]	–[11.2 µM]	–[11.5 µM]	–[11.6 µM]
Cc1cc(Nc2cccc(Cl)c2)nc2ccc(NC(=O)c3cccc(N(C)C)c3)cc12	4.47µM[quencher]	–	–	?	–
CN(C)c1ccc(CNC(=O)C2(C)C=CCN2C(=O)c2ccccc2)cc1 (stereo unspecified)	–	–	–	–	–
C/[N+]([O-])=C\c1coc2ccccc2c1=O	–	–	–	–	–
O=Nc1c(-c2c(O)[nH]c3cc(Br)ccc23)[nH]c2ccccc12	8.9µM[quencher]	–	–	2.2µM	?
Cc1ccc(N2C(=O)/C(=C\c3ccco3)SC2=S)cc1	–	–	–	–	–
CN(C)c1ccc(C(=S)N2CCCCCC2)cc1	?	–	–	25µM	?
COc1ccc2[nH]c(C(=O)c3ccccc3)cc2c1	–	–	–	–	–
Cc1cccc(N2CCN(C(=O)CCc3nnc4n(CC(C)C)c(=O)c5ccccc5n34)CC2)c1C	–	?	–	?	–
